This is a sample that favours compounds with a hit; in the whole collection about 0.81% have one here.
Bcl-XL Bim block = disrupts Bim peptide binding to human Bcl-XL. inhibition, % at 10 µM. bead flow cytometry, fluorescence. Q07817. 190,000 tested, 0.04% active
Bim-Bcl-2 = human Bim-Bcl-2 interaction inhibition. P10415. Bead-based flow cytometry, Bim peptide-Bcl-2 binding. inhibition, % at 10 µM. 190,000 tested, 0.06% active. AID 950; in the data active = inhibition above about 40%;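 note: 0% = no compound wells with probe peptide and 100% = reference peptide inhibitor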
Target sequence (P10415 whole entry, looked up): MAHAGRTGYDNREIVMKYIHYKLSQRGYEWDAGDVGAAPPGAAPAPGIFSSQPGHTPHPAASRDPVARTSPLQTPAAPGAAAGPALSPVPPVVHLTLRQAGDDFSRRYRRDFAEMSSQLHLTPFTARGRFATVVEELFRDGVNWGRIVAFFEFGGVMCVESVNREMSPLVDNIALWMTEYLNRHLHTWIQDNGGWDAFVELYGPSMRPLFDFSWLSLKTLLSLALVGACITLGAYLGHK
Bfl-1 Bim block = inhibitors of Bim-Bfl-1 interaction, human. 190,000 tested, 0.12% active. Bead-based flow cytometry, Bim-Bfl-1 binding inhibition. inhibition, % at 10 µM;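 note: 0% = wells without compound plus tracer and 100% = blocker peptide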
Bcl-xL primary = blocks human Bcl-xL binding to Bim BH3 peptide; GST-Bcl-xL / FITC-Bim BH3 peptide fluorescence polarization; inhibition, % at 10.9 µM; 320,000 tested, 0.7% active;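 active = inhibition above the mean of all tested compounds plus 3 SD, cutoff set per campaign, cut at about 30% in these data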;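 note: 0% = DMSO wells and 100% = unlabeled Bim-BH3 peptide competitor; inhibitors lower millipolarization by displacing the labeled peptide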
Bcl-B Bim block = disrupts Bim peptide binding to human Bcl-B. AID 951. inhibition, % at 10 µM. Q9HD36. bead-based flow cytometry. 190,000 tested, 0.073% active;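 note: 0% = tracer peptide without compound and 100% = reference inhibitor peptide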
Target sequence (Q9HD36 whole entry, looked up): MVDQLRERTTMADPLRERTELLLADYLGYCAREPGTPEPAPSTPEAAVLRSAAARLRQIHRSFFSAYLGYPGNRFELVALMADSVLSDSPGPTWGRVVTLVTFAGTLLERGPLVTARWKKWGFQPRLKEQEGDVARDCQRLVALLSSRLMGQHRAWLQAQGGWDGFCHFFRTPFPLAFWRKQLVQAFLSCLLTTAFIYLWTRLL
Bcl-W Bim block = disrupts Bim peptide binding to human Bcl-W; Q92843; bead-based flow cytometry; inhibition, % at 10 µM; 190,000 tested, 0.02% active; AID 952;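 note: 0% = bound tracer without compound and 100% = peptide blocker; higher means less fluorescent Bim peptide bound to Bcl-W beads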
* hit, by the source's call; ? = inconclusive; · = no result given; + = active, no number. Cut-off read from the data, not from the text of the source, unless noted: active = inhibition above about 40%.

SMILES	Bcl-XL Bim block	Bim-Bcl-2	Bfl-1 Bim block	Bcl-xL primary	Bcl-B Bim block	Bcl-W Bim block
Cc1ccc2c(c1)c(=O)c1c3n2CCN(C(=O)CCl)C3CC1 (configuration not stated)	-7.0	1.0	-4.0	48.5*	32.0	8.0
COc1ccc(/C=C2\CCc3c2nc2ccccc2c3C(=O)O)cc1OC	·	·	·	98.8*	·	·
CCCSc1nnc(N2C(=O)C(O)=C(C(=O)c3ccco3)C2c2ccccc2F)s1 (configuration not stated)	·	·	·	22.6	·	·
Cc1ccc2cc(C)c(Sc3nnnn3-c3ccccc3)nc2c1	42.0*	26.0	40.0*	4.1	23.0	28.0
N#CC(C#N)=C1C=C2C=C(N3CCCCC3)CCC2CC1 (configuration not stated)	-44.0	-76.0	-10.0	35.4*	-93.0	-22.0
CN=C(NC1CCCCC1)c1ccc(Cl)cc1	1.0	13.0	49.0*	0.7	-26.0	24.0
CCn1c(C)cc(C=C2C(=O)c3ccccc3C2=O)c1C	7.0	10.0	14.0	·	-4.0	18.0
Cc1nnc(N2C(=O)C(O)=C(C(=O)c3ccco3)C2c2cccc3ccccc23)s1 (configuration not stated)	·	·	·	25.7	·	·
Cc1ccc(C(CC(=O)O)NC(=O)CN2C(=O)c3ccccc3C2=O)cc1 (configuration not stated)	·	·	·	8.9	·	·
Cc1cccc(N2CC(C(=O)Nc3nnc(SCC(=O)N4CCOCC4)s3)CC2=O)c1 (configuration not stated)	·	·	·	10.8	·	·
CN1C(=O)N(C)C2(c3ccccc3)NC(=O)NC12c1ccccc1 (configuration not stated)	-2.0	-6.0	-11.0	8.6	-5.0	0.0
CSc1nc(NCCCO)c2c3c(sc2n1)CN(C)CC3	·	·	·	4.7	·	·
CSc1nnc(N2C(=O)C(O)=C(C(=O)c3ccco3)C2c2ccccc2)s1 (configuration not stated)	·	·	·	54.0*	·	·
CCn1c(C)c(/C=N/Nc2nc3ccccc3s2)c2ccccc21	23.0	87.0*	·	2.2	·	21.0
COCC1CCCC1OS(N)(=O)=O (configuration not stated)	·	·	·	4.4	·	·
O=C1N=C(N2CCOCC2)S/C1=C\c1ccc(-c2ccccc2Cl)o1	-9.0	-1.0	4.0	40.0*	0.0	-3.0
CC(=O)CSc1nc2c(c(=O)[nH]c(=O)n2C)n1CCCc1ccccc1	·	·	·	-0.2	·	·
COc1ccc(C2=NN(C3=NN=C(N)Cc4ncnn43)C(O)(C(F)(F)F)C2)cc1 (configuration not stated)	-2.0	-2.0	-9.0	-5.9	-3.0	0.0
COc1ccc(-c2cccc(NC(=O)COc3ccc(Cl)cc3)c2)nn1	·	·	·	6.1	·	·
Cc1cccc(NC(=O)c2cccc3c2-c2ccccc2C3=O)n1	-1.0	-1.0	-6.0	67.4*	-2.0	0.0
COC(=O)COc1ccc2c(c1)O/C(=C\c1ccco1)C2=O	·	·	·	75.5*	·	·
O/C=c1\ccc2cccc3nc(C(F)(F)F)nc1c23	·	·	·	85.8*	·	·
Cc1ccccc1C(=O)N1CC(=O)Nc2ccc(F)cc2C1c1ccc(F)cc1 (configuration not stated)	·	·	·	86.1*	·	·
CCOC(=O)c1csc(NC(=O)CN2CCOCC2)n1	·	·	·	4.4	·	·
CC1(C)CC(=O)C2=C(C1)OC(N)=C(C#N)C2c1ccccc1 (configuration not stated)	0.0	-1.0	-4.0	3.3	0.0	-2.0
SMILES	Bcl-XL Bim block	Bim-Bcl-2	Bfl-1 Bim block	Bcl-xL primary	Bcl-B Bim block	Bcl-W Bim block
O=C(c1ccco1)[C@@H]1[C@@H]2C(=O)N(c3ccccc3)C(=O)[C@@H]2C2c3ccccc3C=CN21 (some centres not stated)	·	·	·	78.6*	·	·
CCN1/C(=N\N)c2cccc3cccc1c23	13.0	23.0	12.0	52.1*	0.0	10.0
O=C(COC(=O)CNC(=O)c1ccc(-c2ccccc2)cc1)NCc1ccco1	0.0	-1.0	-1.0	3.4	-2.0	0.0
Cc1cc(O)cc2c1C(=O)/C(=C/c1ccco1)O2	·	·	·	62.9*	·	·
CCCCNc1c2c3c(cccc3n(C)c1=O)C(=O)c1ccccc1-2	-2.0	-4.0	-16.0	198.2*	-17.0	0.0
CCOCCCNC(=O)/C(C#N)=C/c1ccc([N+](=O)[O-])o1	0.0	-1.0	0.0	33.9*	-6.0	0.0
Cc1ccccc1C(=O)Nc1ccnn1C1CCN(C2CCSCC2)CC1	·	·	·	35.7*	·	·
Cn1nc([N+](=O)[O-])c(C(C#N)c2ccccn2)c(Cl)c1=O (configuration not stated)	0.0	3.0	6.0	47.7*	-4.0	2.0
CCNc1c2c3c(cccc3n(C)c1=O)C(=O)c1ccccc1-2	8.0	9.0	0.0	+	-3.0	9.0
Cc1ccc(S(=O)(=O)N2CCOCC(=O)NCCOCCNC(=O)COCC2)cc1	-2.0	-5.0	-15.0	·	-10.0	-1.0
CC1Nc2ccccc2C(=O)N1NS(=O)(=O)c1ccccc1 (configuration not stated)	42.0*	29.0	43.0*	3.0	25.0	28.0
CC1=C(C#N)C(=O)N(C2CCS(=O)(=O)C2)C(=O)/C1=C\c1ccc(C)o1 (configuration not stated)	·	·	·	30.4*	·	·
N#CC1=C2SCC(O)(c3ccccc3)N2C(=O)CC1c1ccccc1F (configuration not stated)	-1.0	-8.0	-10.0	7.4	-6.0	0.0
CCCCN(C)C1=CC2=CC(=C(C#N)C#N)CCC2CC1 (configuration not stated)	·	?	·	38.6*	·	·
Cc1cc(C=C2C(=O)c3ccccc3C2=O)c(C)n1C	-5.0	-11.0	-20.0	50.9*	-3.0	0.0
Cc1cccc(NC(=O)CSc2nnc(CSc3nc(C)cc(C)n3)o2)c1	3.0	-7.0	-12.0	31.0*	-8.0	1.0
CCC(=O)Oc1ccc2c(c1)O/C(=C\c1ccco1)C2=O	·	·	·	111.5*	·	·
Cc1ccccc1NS(=O)(=O)c1ccc(-c2ccc(=O)[nH]n2)o1	·	·	·	4.7	·	·
Brc1ccccc1Cn1cnc2ccccc21	·	·	·	76.1*	·	·
CN(C)c1ccc(CC2C(=O)Nc3ccccc32)cc1 (configuration not stated)	·	·	·	45.8*	·	·
Brc1ccc(C2=CC(c3cccs3)n3ncnc3N2)cc1 (configuration not stated)	-3.0	3.0	3.0	167.9*	0.0	2.0

Compound activity from PubChem.
